Screening results: PubChem, National Center for Advancing Translational Sciences (NCATS)
Sampled rows, rich in hits. Any-hit rate of the full collection: about 18%.
VP16 counter: inhibits Gal4-VP16 luciferase reporter, ROR gamma counter-screen | Drosophila S2 Gal4-VP16 UAS-luciferase, luminescence, 20 h | 3.5% of 310,000 active | Potency, µM (series often up to 53.6 µM), for the others: at the highest dose activity, negative = inhibition, most hits filed as inhibitors;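 also: Gal4-VP16 expression switched on by copper sulfate through the metallothionein promoter; potency is read from the fitted curve at half-maximal effect; nearly all actives have a fitted effect of over 50% in size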
IL1B secr inh: inflammasome signaling inhibition, IL-1 beta readout; activity change, % at 57.5 µM; THP-1 LPS/ATP IL-1B secretion, AlphaLISA, 16 h; hits give low values; 4.7% of 360,000 active; in the data active = activity change below about -50%; inconclusive = mostly about -30% to -49%
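THP-1 cells pretreated 1 hr with compounds (up to 57.5 uM final), then stimulated with LPS (250 ng/mL final) plus ATP (1.25 mM final); secreted IL-1B measured by AlphaLISA after 16 hr, decreased signal indicating inhibition.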
TDP1 cell noCPT: qHTS for Inhibitors of human tyrosyl-DNA phosphodiesterase 1 (TDP1): qHTS in cells in absence of CPT; Potency, µM (series often up to 46.2 µM), for inactives: top-dose activity change, negative = growth inhibition, hits mostly inhibitors; 15% of 420,000 active; DT40 Tdp1-/- hTDP1 cells, no CPT, ATP luminescence, 48 h; also: potency is read from the fitted curve at half-maximal effect; nearly all actives have a fitted effect of over 55% in size
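Readout: luminescence from CellTiter-Glo after 30 min in the dark at RT. Cells: DT40 Tdp1-/- with stable hTDP1, 400/well. Exposure: compounds alone, ≥48 hr, 37 °C.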
LDHA block: blocks human lactate dehydrogenase A; purified LDHA, NADH/diaphorase-resazurin fluorescence; hits give low values; activity change, % (values are at about 110 or 230 µM); 0.15% of 480,000 active; in the data active = activity change below about -30%; inconclusive = mostly about -25% to -30%;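 also: plate controls were DMSO wells for no effect and wells without enzyme for full effect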
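Enzyme activity of human lactate dehydrogenase 5 (2 nM; 0.06 mM NADH, 0.2 mM pyruvate, 5 min, RT) is measured via a resazurin/diaphorase fluorescence readout of residual NADH.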
RORgamma inh: blocks mouse ROR gamma transcriptional activity; Drosophila S2 Gal4-RORgamma UAS-luciferase reporter, 20 h; Potency, µM (highest dose often 53.6 µM), without a hit: at the highest dose activity change, negative = inhibition, most hits filed as inhibitors; 5.4% of 310,000 active; also: potency is read from the fitted curve at half-maximal effect; nearly all actives have a fitted effect of over 60% in size
Target sequence (P51450 whole entry, looked up, the tested form may be a part): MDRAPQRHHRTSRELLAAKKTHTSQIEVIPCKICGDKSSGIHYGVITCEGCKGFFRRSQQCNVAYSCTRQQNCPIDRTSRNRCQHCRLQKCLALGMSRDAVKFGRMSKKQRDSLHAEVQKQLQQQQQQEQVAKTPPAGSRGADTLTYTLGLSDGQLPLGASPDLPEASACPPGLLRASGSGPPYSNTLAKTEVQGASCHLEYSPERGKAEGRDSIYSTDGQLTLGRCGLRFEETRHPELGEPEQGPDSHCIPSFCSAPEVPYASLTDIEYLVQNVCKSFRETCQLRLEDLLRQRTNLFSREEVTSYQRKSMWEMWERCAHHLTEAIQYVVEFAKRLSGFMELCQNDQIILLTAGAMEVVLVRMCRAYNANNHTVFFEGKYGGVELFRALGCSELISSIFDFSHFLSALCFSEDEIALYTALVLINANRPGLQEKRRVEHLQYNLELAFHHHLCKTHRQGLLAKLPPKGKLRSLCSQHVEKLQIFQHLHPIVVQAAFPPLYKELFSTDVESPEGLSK
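ROR gamma transcriptional activity was tracked as Gal4-UAS luciferase output in stably transfected Drosophila Schneider cells, with compound added 1 hr before 700 uM copper sulfate induction and a 20 hr ambient-temperature incubation.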
DT40 TDP1 CPT: DT40-hTDP1 cell growth loss with CPT. AID 686979. chicken DT40 Tdp1-/-;hTDP1 cells + 20 nM CPT, ATP luminescence, 48 h. 12% of 420,000 active. Potency, µM (top dose mostly 46.2 µM), for the others: at the highest dose activity change, negative = growth inhibition, most hits filed as inhibitors; also: potency is read from the fitted curve at half-maximal effect; nearly all actives have a fitted effect of over 55% in size
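Chicken DT40 Tdp1-/- cells complemented with human TDP1, 400 cells/well, exposed to compounds plus 20 nM camptothecin for at least 48 h at 37 C; viability read as ATP content by CellTiter-Glo luminescence.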
The depositor's hits bear a star; ? = inconclusive; / = no result shown; [ ] = dose if it differs, or a comment. Unless noted, calls follow the shape of the dose curve; as a rule, active = well fitted curve in the direction sought with a large enough effect; inconclusive = small, poorly fitted or top-dose-only effect, or another doubt; inactive = no such curve, though single readings can be large; an effect the other way counts as inactive or inconclusive. Unless noted, % is scaled to controls: 0 for no effect and ±100 for the full control effect.

SMILES	VP16 counter	IL1B secr inh	TDP1 cell noCPT	LDHA block	RORgamma inh	DT40 TDP1 CPT
Cc1ccccc1NC(=O)COc1ccccc1C	/	-3	7%	-5	/	0%
CCOCCCNC(=O)Nc1ccc2nc(N3CCOCC3)cc(C)c2c1	/	/	/	2	/	/
CCC1CCCCN1CCCNC(=O)c1cc2c(=O)n(CC)c3ccccc3c2s1 (stereo not drawn)	/	/	?	2	/	?
O=C(CCCc1nc(-c2ccc(Cl)cc2)no1)NCc1ccco1	/	/	12µM*	-13	/	7.3µM*
O=C(Nc1ccc(F)cc1F)c1cc(C2CC2)nn1-c1ccccc1	/	/	/	1	/	/
O=C(c1ccc2c(c1)N(Cc1ccc(F)cc1)CCS2)N1CCN(c2ccccc2)CC1	/	/	23µM*	-1	/	21µM*
Cc1ccc(-n2c(C)n[nH]c2=S)cc1	?	15	-14%	-1	11µM*	3%
CCc1cccc(OCC(=O)Nc2ccccc2N2CCCC2)c1	/	-7	?	-1	/	?
COc1ccc(CNC(=O)C[C@H]2C[C@H](C(=O)N3CCOCC3)[C@@]3(CCC4CCCC4)c4[nH]c5cc(-c6ccco6)ccc5c4CCN3C2=O)cc1OC	/	?	?	-15	/	18µM*
O=C(/C=C/c1ccc2c(c1)OCCO2)c1ccccc1	?	?	16µM*	-1	12%	?
CCC(C)N=CC1=C(O)CC(c2ccccc2)CC1=O (stereo not drawn)	-5%	-7	-1%	-5	9%	-1%
Cc1cc(OCc2cc(C(=O)N3CCCCCC3)no2)cc(C)c1Cl	-14%	0	?	1	?	15µM*
CSc1ccc(CN(C)CC(=O)Nc2ccccc2Br)cc1	-2%	0	?	-1	19%	23µM*
Cc1ccc(N(CCC#N)C(=O)CCl)cc1C	-26%	-98*	7.3µM*	-3	?	?
CC1=C(/C=C/C(C)=C/C=C/C(C)=C/C=C/C=C(C)/C=C/C=C(C)/C=C/C(=O)[C@]2(C)CC(O)CC2(C)C)C(C)(C)CC(O)C1 (stereo partly drawn)	-8%	/	9%	/	-13%	20%
O=C(NNC(=S)Nc1ccc(Cl)cc1)c1ccccc1OC(F)F	?	20	23µM*	-5	-39%	?
CCc1ccccc1NS(=O)(=O)c1cc(Br)cc2c1N(C(=O)C1CC1)CC2	/	/	18µM*	-11	/	16µM*
CCCCCC(=O)N1C[C@H](O)[C@@H](n2cc(-c3ccc(F)cc3)nn2)C[C@@H]1c1ccccc1	/	-5	?	1	/	-3%
Fc1cccc(Cl)c1CSc1nnc(COc2cccc3cccnc23)o1	-10%	-51*	-26%	3	5%	-22%
CCC(C)C(NC(=O)C1CCC(C)CC1)C(=O)Nc1ccc(OC)cc1OC (stereo not drawn)	7%[10 µM]	0	-17%	1	0%	?
Cc1ccc(NC(=O)CC2S/C(=N/N=C/C=C/c3ccccc3)NC2=O)cc1Cl (stereo not drawn)	4µM*	20	-5%	-5	4µM*	5%
CCOC(=O)C1Nc2ccc(Br)cc2C2C=CCC12 (stereo not drawn)	-11%	-12	21µM*	3	16%	?
CCn1c(COc2cc(C)cc(C)c2)nnc1SCC(=O)NC1CCCC1	/	/	/	-4	/	/
COc1ccc(OC)c(CNCc2c(C(=O)O)n(Cc3ccccc3)c3cc(OC)ccc23)c1	/	/	?	1	/	?
COc1ccc(-c2csc(NC(=O)c3ccccc3OCc3noc(C)n3)n2)cc1	/	/	/	3	/	/
SMILES	VP16 counter	IL1B secr inh	TDP1 cell noCPT	LDHA block	RORgamma inh	DT40 TDP1 CPT
CN(Cc1ccc(F)cc1)C(=O)C(c1ccccc1)c1ccccc1	1%	?	?	6	-2%	-27%
CCOc1ccccc1OCCCC(=O)Oc1ccc(-c2ccc(C#N)cc2)cc1	/	/	/	4	/	/
CC(C)(C)Nc1nc(N2CCCC2)nc(N2CCCC2)n1	-3%	53	16µM*	-5	-12%	?
COc1ccc(C(=O)N2CC3(CC(c4cccc(NC(=O)COc5ccc(Cl)cc5)c4)=NO3)C[C@@H]2C(N)=O)cc1 (stereo partly drawn)	9%	-57*	?	1	?	21µM*
COc1ccc(NC(=O)c2ccc(N3C(=O)C4CC=C(Cl)CC4C3=O)cc2)cc1 (stereo not drawn)	-17%	41	29µM*	-5	2%	-26%
Cn1ncc(Br)c1C(=O)N/N=C/c1cccc(OC2CSC2)c1	-16%	5	?	-10	-6%	-12%
O=C(CN1C(=O)C2CCCCC2C1=O)Nc1nc(-c2ccccn2)cs1 (stereo not drawn)	-10%	50	10µM*	3	?	12µM*
O=C(CCSc1ccc(Cl)cc1)c1ccco1	?	-96*	2.1µM*	-3	11µM*	2.1µM*
COc1ccccc1N1CCN(CCn2c(=O)[nH]c3c([nH]c4ccccc43)c2=O)CC1	-17%	/	-4%	/	18%	5%
CC(C)(C)N=C1NN=C(c2ccc(Cl)cc2)CS1	?	-1	18µM*	-1	7.1µM*	?
COc1ccc(C(=O)Nc2ccc3ccccc3c2)cc1OC	12%	-22	-14%	-9	1%	2%
Cn1ccnc1C(O)(CC(=O)Nc1ccccc1)C(F)(F)F (stereo not drawn)	/	/	/	-5	/	/
CCc1ccc(NC(=O)C2CCn3c(C(=O)c4ccccc4)ccc32)cc1 (stereo not drawn)	/	/	/	3	/	/
CC(C)c1ccc(CN(C(=O)/C=C/c2ccco2)C2CCS(=O)(=O)C2)cc1 (stereo not drawn)	10%	-86*	?	-2	29%	?
O=C(NCCc1ccccc1)N1c2ccccc2Sc2ccccc21	-2%	-11	16µM*	-5	61%	?
Clc1ccc(CN2C3=NCCN3c3ccccc32)cc1	-6%	?	?	-4	?	13µM*
C[C@H](O)[C@@H]1C(=O)N2CCc3c([nH]c4ccccc34)[C@@H]2C[C@@H]1N(C)Cc1ccc(Cl)cc1	/	-25	29µM*	3	/	?
Cc1n[nH]c(C)c1N1C(=O)c2cccc3cc(Br)cc(c23)C1=O	3%	-21	?	-7	-1%	?
